Reference: PubChem BioAssay
Activity calls are given as the source filed them.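 The calls were made as follows, unless noted: active = NADPH fluorescence slope more negative than the mean of all samples by about 3 SD, 99.7% confidence; inactive = the rest.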

Legend:
[1] = inhibitors of TNFa-induced NFkB p65 translocation, primary screen, imaging, HUVEC, MLSMR starter and 10KST1 sets (AID 438;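 active = inhibition above 20% together with a positive visual image hit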;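 also: compound added about 3h40 before a 20 min TNFalpha stimulation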;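 as to inhibition: signal is the nuclear over cytoplasmic p65 intensity ratio per well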); details: HUVEC TNFa-induced p65 nuclear translocation; cell count: measured here: nuclei count (cytotoxicity indicator), at 2.08 µM; inhibition: at 2 µM, stronger effect = higher value, 0% TNFa-plus-vehicle, 100% no-TNFa wells
[2] = reduction of polyQ htt aggregates in cells – imaging, exon1htt(103Q)mCFP cells, high-content imaging, primary screen (AID 483;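 active = visual image review flags a hit and inhibition of aggregation exceeds 20%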;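 also: compound exposure lasted 3 days before fixation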;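 as to nuclei count: percent of the per-plate median nuclei count of sample wells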); details: exon1htt(103Q)mCFP cell line, aggregate imaging, at 2 µM; inhibition of aggregation: stronger effect = higher value; nuclei count: measured here: cell count, toxicity
[3] = endothelial E-selectin expression blockers – imaging, HUVEC, immunofluorescence, MLSMR starter and 10KST1 sets, primary screen (AID 487;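 active = visually confirmed hit in the image check and inhibition above 20%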;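 as to inhibition: signal is fraction of cell area covered by stained E-selectin grains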;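 as to nuclei count: 100% = median nuclei count of all wells on the same plate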); details: HUVEC TNFalpha-induced E-selectin immunofluorescence imaging, at 2 µM; inhibition: stronger effect = higher value; nuclei count: measured here: cell number, toxicity
[4] = molecular target: Voltage-gated potassium channel subunit beta-2 (Rattus norvegicus) (UniProt P62483); experiment: inhibitors of rat Kvbeta2 reductase activity – biochemical, NADPH fluorescence, primary screen (AID 622;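 active = fluorescence slope higher than the sample average by over 3 SD, cut at about -0.22 in these data, passing the limit was not always enough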;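 also: slope of raw intensity against log time taken from 70 to 1610 s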); details: recombinant KvBeta, 4-cyanobenzaldehyde reduction, at 10 µM, stronger effect = higher value
[5] = molecular target: Voltage-gated potassium channel subunit beta-2 (Rattus norvegicus) (UniProt P62483); experiment: enhancers of rat Kvbeta2 NADPH turnover – biochemical, NADPH fluorescence, primary screen (AID 623); details: Recombinant KvBeta, NADPH fluorescence decrease slope, 10 min; at 10 µM; stronger effect = lower value;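 also: fluorescence intensity change per second fitted from 20 to 320 s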
[6] = molecular target: Alpha-2C adrenergic receptor (Homo sapiens) (UniProt P18825); experiment: compounds altering alpha2C-coupled GIRK flux – cell-based, HEK293 alpha2C/GIRK1/2, thallium flux, primary screen (AID 624;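 active = fluorescence slope after compound addition differing from the mean of all screened samples at 99.7% confidence, in either direction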;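 also: slope of fluorescence ratio to pre-addition baseline per second over 15 to 24 s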); details: thallium flux BTC fluorescence, at 10 µM, actives lie on both sides
[7] = blockers of RIG-like receptor reporter activation – cell-based, Sendai virus stimulus, luciferase, 10K MLSCN set, TLR/RLR signaling modifier project, primary screen (AID 602276;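 active = inhibition at or above 50% at 10 µM; inactive = inhibition below 50%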;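 also: firefly luciferase from ISG56 promoter only with Renilla not read in this screen; 0% = Sendai virus plus DMSO and 100% = medium plus DMSO without virus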); details: HEK293 RL24 IRF3 luciferase reporter, at 10 µM, stronger effect = higher value
[8] = TLR3 IRF3 reporter activation blockers – cell-based, poly I:C stimulus, luciferase, 10K MLSCN set, primary screen (AID 602277;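 active = inhibition of the reporter signal at or above 50%; inactive = inhibition below 50%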); details: HEK293-TLR3 RL24 IRF3 luciferase reporter, at 10 µM, stronger effect = higher value

Chain of Voltage-gated potassium channel subunit beta-2 (Rattus norvegicus) (P62483 whole entry, looked up): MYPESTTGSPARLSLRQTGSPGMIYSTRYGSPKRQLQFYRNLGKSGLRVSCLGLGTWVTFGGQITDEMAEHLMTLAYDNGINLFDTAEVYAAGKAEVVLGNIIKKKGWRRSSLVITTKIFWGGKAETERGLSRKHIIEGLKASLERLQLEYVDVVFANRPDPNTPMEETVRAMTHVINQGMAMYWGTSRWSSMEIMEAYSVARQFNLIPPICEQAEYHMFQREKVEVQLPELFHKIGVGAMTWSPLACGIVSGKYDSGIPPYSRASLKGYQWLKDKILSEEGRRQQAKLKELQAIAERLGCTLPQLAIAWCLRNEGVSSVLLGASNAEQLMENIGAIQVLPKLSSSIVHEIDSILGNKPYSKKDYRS
Chain of Alpha-2C adrenergic receptor (Homo sapiens) (P18825 whole entry, looked up): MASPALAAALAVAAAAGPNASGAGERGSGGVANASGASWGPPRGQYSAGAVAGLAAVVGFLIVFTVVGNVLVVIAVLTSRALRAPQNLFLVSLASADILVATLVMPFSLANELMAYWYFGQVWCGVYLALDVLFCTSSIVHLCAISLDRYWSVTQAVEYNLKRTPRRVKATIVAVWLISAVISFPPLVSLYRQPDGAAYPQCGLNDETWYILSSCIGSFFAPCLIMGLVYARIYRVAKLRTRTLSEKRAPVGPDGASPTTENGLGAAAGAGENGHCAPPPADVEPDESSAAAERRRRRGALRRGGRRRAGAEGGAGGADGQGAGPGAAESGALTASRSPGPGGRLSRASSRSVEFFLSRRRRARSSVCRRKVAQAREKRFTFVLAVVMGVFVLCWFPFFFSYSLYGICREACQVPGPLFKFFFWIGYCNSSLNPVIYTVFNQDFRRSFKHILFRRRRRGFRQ

SMILES | cell count [1] | inhibition [1] | inhibition of aggregation [2] | nuclei count [2] [%] | inhibition [3] | nuclei count [3] [%] | fluorescence slope [4] | NADPH fluorescence slope [5] | slope [6] | inhibition [7] | inhibition [8]
COc1cc(C(O)c2nc3ccccc3n2C)cc(OC)c1OC (centres undefined) | 384 | 25.8% (active) | 21.2% (inactive) | 81.3 | -13.7% (inactive) | 108 | -0.453 (inactive) | -2.3e-05 (inactive) | 0.00191 (inactive) | 2.58% (inactive) | 18.3% (inactive)
Nc1nc(-c2ccc(Br)s2)c(Br)s1 | 579 | -10.7% (inactive) | 5.7% (inactive) | 102 | 18.6% (inactive) | 98 | -0.507 (inactive) | 2.9e-05 (inactive) | 0.00465 (inactive) | 1.12% (inactive) | 2.3% (inactive)
Cc1ccc(C)c(C(=O)CC2(O)C(=O)Nc3ccccc32)c1 (centres undefined) | 602 | -11% (inactive) | 23.6% (inactive) | 62.9 | -108% (inactive) | 126 | -0.416 (inactive) | -3.2e-05 (inactive) | 0.00493 (inactive) | 3.23% (inactive) | -1.7% (inactive)
COCC(=O)N(c1ccc(C(C)C)cc1)C1C=CS(=O)(=O)C1 (centres undefined) | 691 | -23.8% (inactive) | 20.8% (inactive) | 129 | -55.5% (inactive) | 103 | -0.314 (inactive) | -7.6e-06 (inactive) | 0.00672 (inactive) | 7.64% (inactive) | 28.1% (inactive)
COc1cccc(C(c2nnnn2CCc2ccccc2)N2CCN(c3ccccc3)CC2)c1OC (centres undefined) | 605 | -23.5% (inactive) | -19.6% (inactive) | 94.9 | 48.8% (inactive) | 91.6 | -0.516 (inactive) | -3e-06 (inactive) | 0.00514 (inactive) | 18.8% (inactive) | 10.1% (inactive)
Cc1cc(C(=O)Nc2cccnc2)no1 | 543 | -10.1% (inactive) | -9.5% (inactive) | 116 | -133% (inactive) | 112 | -0.35 (inactive) | -5.2e-05 (inactive) | 0.0058 (inactive) | -17% (inactive) | -20.9% (inactive)
CCC(C)Nc1nc2c(c(=O)n(C)c(=O)n2C)n1Cc1ccc(F)cc1 (centres undefined) | 436 | 14.8% (inactive) | 9.6% (inactive) | 100 | -18.5% (inactive) | 106 | -0.617 (inactive) | -3.2e-05 (inactive) | 0.00579 (inactive) | 15.9% (inactive) | 23.7% (inactive)
CN(C)CCN1C(=O)c2oc3ccc(Cl)cc3c(=O)c2C1c1cccc(Br)c1 (centres undefined) | 229 | -8.1% (inactive) | 13.3% (inactive) | 83.3 | -36.3% (inactive) | 89.9 | -0.412 (inactive) | -1.4e-05 (inactive) | 0.00335 (inactive) | 17.2% (inactive) | 49.7% (inactive)
c1coc(-c2nnc(NC3=NCCC3)o2)c1 | 527 | -5.3% (inactive) | 6.6% (inactive) | 98.8 | -80.8% (inactive) | 162 | -0.526 (inactive) | 2.5e-05 (inactive) | 0.0054 (inactive) | -15.4% (inactive) | -42.4% (inactive)
Cc1ccc2cc3cc(C(=O)NCCN4CCOCC4)oc3nc2c1 | 760 | -5% (inactive) | 3.7% (inactive) | 105 | -36.3% (inactive) | 111 | -0.0588 (inactive) | -2.5e-05 (inactive) | 0.00283 (inactive) | 7.18% (inactive) | 8.18% (inactive)
COC(=O)Nc1ccc(NC(C)=O)cc1 | 398 | -4.4% (inactive) | 20.9% (inactive) | 82.1 | 6.8% (inactive) | 94.6 | -0.493 (inactive) | 6e-05 (inactive) | 0.00538 (inactive) | -9.94% (inactive) | -5.16% (inactive)
Cc1cc(C)cc(-n2nnc(C(=O)NCc3ccc4c(c3)OCO4)c2N)c1 | 571 | 7.5% (inactive) | -33.1% (inactive) | 108 | -17.7% (inactive) | 108 | -0.572 (inactive) | 2.9e-05 (inactive) | 0.00545 (inactive) | 7.67% (inactive) | 22.1% (inactive)
Cc1ccc(-c2cc(C(=O)O)n[nH]2)o1 | 358 | 1% (inactive) | 3.3% (inactive) | 101 | -1.4% (inactive) | 97.7 | -0.612 (inactive) | 4.6e-05 (inactive) | 0.00603 (inactive) | 9.01% (inactive) | 14.9% (inactive)
COCCN(C(=O)CCC(=O)Nc1ccccn1)C(C(=O)NC1CCCC1)c1ccc(OC)cc1 (centres undefined) | 528 | -26.5% (inactive) | 16.1% (inactive) | 105 | -44.5% (inactive) | 92 | -0.395 (inactive) | -9e-05 (inactive) | 0.00514 (inactive) | 1.15% (inactive) | 23.2% (inactive)
Cn1c(SCC(=O)N2CCOCC2)nnc1-c1cnccn1 | 656 | 1% (inactive) | -11.1% (inactive) | 122 | -36.3% (inactive) | 114 | -0.396 (inactive) | 8e-06 (inactive) | 0.00449 (inactive) | 3.04% (inactive) | 21.7% (inactive)
Cc1cc(OCC(=O)NCCO)cc(C)c1Cl | 419 | -2.3% (inactive) | 11.1% (inactive) | 73.3 | 28.3% (inactive) | 92.3 | -0.428 (inactive) | 2.8e-05 (inactive) | 0.00371 (inactive) | -0.456% (inactive) | 24.5% (inactive)
Cc1nc(N2CCC(C)CC2)c2c(C)c(C(=O)O)sc2n1 | 657 | -4.1% (inactive) | 31% (inactive) | 66.2 | -72.5% (inactive) | 103 | -0.303 (inactive) | 1.1e-05 (inactive) | 0.00417 (inactive) | 14% (inactive) | 23.3% (inactive)
CCOc1ccc(C(=O)OCc2nnc(-c3cccs3)o2)cc1OC | 737 | 7.1% (inactive) | 4.7% (inactive) | 101 | -51.1% (inactive) | 137 | -0.603 (inactive) | 1.9e-06 (inactive) | 0.00555 (inactive) | 12.1% (inactive) | 27.5% (inactive)
Cc1ccc(Cl)cc1N1CCN(C(=O)C2CCCN(S(=O)(=O)c3cnc[nH]3)C2)CC1 (centres undefined) | 563 | 10.1% (inactive) | -1.2% (inactive) | 102 | -74.4% (inactive) | 126 | -0.532 (inactive) | -2.9e-05 (inactive) | 0.00714 (inactive) | -6.79% (inactive) | 3.89% (inactive)
O=C1CC(C2CCCO2)C(=O)N1Cc1ccccc1 (centres undefined) | 418 | -5.4% (inactive) | 19% (inactive) | 101 | -1.7% (inactive) | 125 | -0.489 (inactive) | -3.7e-05 (inactive) | 0.00667 (inactive) | -6.03% (inactive) | 10.9% (inactive)
Cc1ccccc1-n1c(=O)c2ccccc2n2nnnc12 | 789 | -6.4% (inactive) | -0.5% (inactive) | 125 | -23.1% (inactive) | 103 | -0.517 (inactive) | 2.5e-05 (inactive) | 0.00577 (inactive) | -17% (inactive) | -4.05% (inactive)
COc1ccccc1S(=O)(=O)Cc1ccc(C(=O)NCCN2CCCCCC2)o1 | 522 | 13.4% (inactive) | 15.2% (inactive) | 91.6 | 9% (inactive) | 81.1 | -0.588 (inactive) | -3.5e-05 (inactive) | 0.00667 (inactive) | 11% (inactive) | 39.3% (inactive)
CCCSc1nc2c(cnn2-c2ccc(Cl)cc2)c(=O)[nH]1 | 213 | -1.3% (inactive) | -9.2% (inactive) | 108 | -40.2% (inactive) | 122 | -0.609 (inactive) | -1.8e-05 (inactive) | 0.011 (inactive) | 16% (inactive) | 14.5% (inactive)
COc1cc(C)c(N)cc1C(C)C | 422 | -5.6% (inactive) | 5.2% (inactive) | 81.4 | -41.7% (inactive) | 110 | -0.589 (inactive) | -1.8e-05 (inactive) | 0.00295 (inactive) | 12.9% (inactive) | 18.3% (inactive)
COc1ccc(CN(C(=O)c2oc3ccccc3c2C)C2CCS(=O)(=O)C2)cc1 (centres undefined) | 592 | 1.7% (inactive) | 7.1% (inactive) | 87.3 | -5.9% (inactive) | 102 | -0.444 (inactive) | 2.9e-05 (inactive) | 0.00692 (inactive) | -2.17% (inactive) | 8.82% (inactive)
CC1CCN(C(=O)CN2C(=O)C(C)(C)Oc3ccc(C(=O)NC4CCCC4)cc32)CC1 | 458 | 0.3% (inactive) | -4.6% (inactive) | 84.4 | -83.6% (inactive) | 117 | -0.503 (inactive) | -1.2e-05 (inactive) | 0.00666 (inactive) | -6.8% (inactive) | 14.6% (inactive)
COC(=O)c1cn(C(=O)c2ccc(Br)o2)c2ccccc12 | 309 | -12.5% (inactive) | 17.4% (inactive) | 97.7 | -179% (inactive) | 101 | -0.33 (inactive) | -2.6e-05 (inactive) | 0.00583 (inactive) | 0.625% (inactive) | 18% (inactive)
COC(=O)c1cc2ccsc2n1Cc1nc(-c2ccc(OC)cc2)oc1C | 622 | -17% (inactive) | -22% (inactive) | 120 | -66.3% (inactive) | 109 | -0.347 (inactive) | -2.6e-05 (inactive) | 0.00726 (inactive) | -25.1% (inactive) | -56.7% (inactive)
Cc1cc(C)c2c(=O)n(CC(=O)NCCCN3CCN(c4ccccc4F)CC3)sc2n1 | 725 | -2.8% (inactive) | 2.8% (inactive) | 105 | -81.4% (inactive) | 119 | -0.525 (inactive) | -4.4e-05 (inactive) | 0.00504 (inactive) | 12% (inactive) | 34.1% (inactive)
